From PubChem BioAssay (NCATS)
Records with an inconclusive call do not appear. The source made the active and inactive calls. The call rests on the fitted dose curve; in most records, active means well fitted curve in the direction sought with a large enough effect; inconclusive means small, poorly fitted or top-dose-only effect, or another doubt; inactive means no such curve, though single readings can be large; an effect the other way counts as inactive or inconclusive.

How the values were obtained:
[1] = qHTS for inhibitors of adenylyl cyclases using a fission yeast platform: a pilot screen against the NCATS LOPAC library (AID 1347410)
Summary of the method: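 Growth medium went into the plates first, then compounds were pinned (final up to 57 µM), then CHP2027 yeast were added. Plates were incubated overnight (18 h) at 30C in the dark, and GFP was measured by laser scanning cytometry.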

[2] = Validation qHTS assay for inhibitors of Activation Induced Cytidine Deaminase (AID): UDG Counterscreen signal (AID 1347427)
Summary of the method: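 Counterscreen read of UDG activity (2 U/mL, 4/3x) in the FRET deamination format with AID (1 uM, 4/3x), DJC20/DJC23 substrates (250 nM, 4x), 4 h at room temperature. NaOH stop, fluorescence at 560 ex/665 em.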

[3] = biological target: Single-stranded DNA cytosine deaminase (Homo sapiens) (UniProt Q9GZX7); assay: Validation qHTS assay for inhibitors of Activation Induced Cytidine Deaminase (AID): AID signal (AID 1347429)
Summary of the method: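 Fluorescence at 540 nm excitation and 590 nm emission reports ssDNA cytosine deamination by AID, with UDG in the same well. Compound-treated reactions ran 4 hr at room temperature with DJC20/DJC23 substrate, followed by 30 min NaOH treatment.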

[4] = Primary qHTS for inhibitors of La Crosse Virus (LACV) - induced cell death in SH-SY5Y cells (AID 1508616);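 further: top concentration of the series differs between compounds; higher means more rescue of cells from virus-induced death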
Summary of the method: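 Protection against LACV-induced cell death is scored in SH-SY5Y cells exposed to compounds and virus (0.01 MOI) for 6 days. Data normalized to virus-infected DMSO wells and virus-free DMSO wells.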

[5] = biological target: Calcium and integrin-binding protein 1 (Homo sapiens) (UniProt Q99828); assay: Validation qHTS for Identification of Calcium Integrin Binding protein 1 (CIB1) Competitor (AID 1508618)
Summary of the method: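 In this qHTS validation, the LOPAC set (up to 114 uM) was tested for blocking CIB1 binding to a fluorescein-tagged alphaIIb peptide, with FP detection at 480/540 nm.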

[6] = Primary qHTS for small molecule stabilizers of the endoplasmic reticulum resident proteome: Secreted ER Calcium Modulated Protein (SERCaMP) assay (AID 1508630)
Summary of the method: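 GLuc-SERCaMP-expressing SH-SY5Y cells, pretreated 16 h with compound, are challenged with thapsigargin to empty ER calcium stores; after 4 h, coelenterazine is added directly to the medium and luminescence is imaged.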

Papain (Carica papaya) = Papain (Carica papaya) (UniProt P00784); assay: Primary qHTS assay for inhibitors of the protease papain (AID 1645873);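 further: papain turnover of Z-FR-AMC read as the AMC fluorescence gain over 10 min; series mostly up to about 50 µM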

Measured: Potency

Calcium and integrin-binding protein 1 (Homo sapiens), sequence (Q99828 whole entry, looked up): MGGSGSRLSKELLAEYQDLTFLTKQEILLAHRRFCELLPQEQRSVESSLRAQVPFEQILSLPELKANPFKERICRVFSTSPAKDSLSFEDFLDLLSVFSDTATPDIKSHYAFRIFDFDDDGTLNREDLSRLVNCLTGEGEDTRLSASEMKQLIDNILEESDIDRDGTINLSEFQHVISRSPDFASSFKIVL
Papain (Carica papaya), sequence (P00784 whole entry, looked up): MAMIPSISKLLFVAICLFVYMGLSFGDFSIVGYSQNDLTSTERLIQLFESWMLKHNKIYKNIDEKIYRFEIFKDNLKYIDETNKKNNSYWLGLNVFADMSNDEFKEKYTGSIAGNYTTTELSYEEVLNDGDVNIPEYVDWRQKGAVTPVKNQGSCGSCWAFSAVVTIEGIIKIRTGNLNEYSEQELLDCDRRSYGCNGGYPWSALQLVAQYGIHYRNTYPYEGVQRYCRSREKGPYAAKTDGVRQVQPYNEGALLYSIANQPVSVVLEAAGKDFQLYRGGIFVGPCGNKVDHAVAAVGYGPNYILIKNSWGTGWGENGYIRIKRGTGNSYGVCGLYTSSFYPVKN
Single-stranded DNA cytosine deaminase (Homo sapiens), sequence (Q9GZX7 whole entry, looked up): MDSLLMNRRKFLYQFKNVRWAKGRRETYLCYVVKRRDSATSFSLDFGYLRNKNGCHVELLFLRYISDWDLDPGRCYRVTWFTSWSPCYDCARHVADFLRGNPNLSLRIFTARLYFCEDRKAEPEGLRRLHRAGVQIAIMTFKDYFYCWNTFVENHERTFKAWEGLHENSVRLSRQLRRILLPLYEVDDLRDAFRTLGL

Nc1ncnc2c1ncn2[C@@H]1O[C@H](COP(=O)(O)OP(=O)(O)OP(=O)(O)OP(=O)(O)OC[C@@H]2O[C@H](n3cnc4c(N)ncnc43)[C@@H](O)[C@H]2O)[C@@H](O)[C@H]1O
inactive: [1] | [2] | [3] | [4] | [5] | [6] | Papain (Carica papaya)

Fc1cccc(/C=N/N=C/c2cccc(F)c2)c1
inactive: [1] | [2] | [3] | [4] | [5] | [6] | Papain (Carica papaya)

O=c1[nH]c2cc([N+](=O)[O-])c([N+](=O)[O-])cc2[nH]c1=O
inactive: [1] | [2] | [3] | [4] | [6] | Papain (Carica papaya)

NCCCS(=O)(=O)O
inactive: [1] | [2] | [3] | [4] | [5] | [6] | Papain (Carica papaya)

COc1ccccc1CNCCCCCCNCCCCCCCCNCCCCCCNCc1ccccc1OC
inactive: [1] | [2] | [3] | [4] | [6]

Nc1nc(Nc2ccccc2)nc2c1ncn2[C@@H]1O[C@H](CO)[C@@H](O)[C@H]1O
inactive: [1] | [2] | [3] | [4] | [5] | [6] | Papain (Carica papaya)

O=C(c1cc(O)c(O)c([N+](=O)[O-])c1)c1ccccc1F
inactive: [1] | [2] | [3] | [4] | [6]

O=C(O)CNC(=O)C(CS)Cc1ccccc1 (stereo unspecified)
inactive: [1] | [2] | [3] | [4] | [5] | [6] | Papain (Carica papaya)

NC(N)=NC(=O)c1nc(Cl)c(N2CCCCCC2)nc1N
inactive: [1] | [2] | [3] | [4] | [5] | Papain (Carica papaya)

CC(C)NC[C@H](O)COc1cccc2[nH]ccc12
inactive: [1] | [2] | [3] | [4] | [5] | Papain (Carica papaya)

NCC1OC(O[C@H]2[C@H](O)[C@@H](OC3C(O)C(N)CC(N)C3OC3OC(CO)C(O)C(O)C3N)O[C@@H]2CO)C(N)C(O)C1O (stereo partly specified)
inactive: [1] | [2] | [3] | [4] | [6]

O=C(O)CCCC[C@@H]1CCSS1
inactive: [1] | [2] | [3] | [4] | [6] | Papain (Carica papaya)

O=C(O)CC1CCCc2ccccc2C1O (stereo unspecified)
inactive: [1] | [2] | [3] | [4] | [5] | [6] | Papain (Carica papaya)

CC(=O)N[C@H](C(=O)O)C(C)(C)SN=O
inactive: [1] | [2] | [3] | [4] | [5] | [6] | Papain (Carica papaya)

CN(C)C(N)=NCCC[C@H](N)C(=O)O
inactive: [1] | [2] | [3] | [4] | [5] | [6] | Papain (Carica papaya)

CNc1ncnc2c1ncn2[C@@H]1O[C@H](CO)[C@@H](O)[C@H]1O
inactive: [1] | [2] | [3] | [4] | [5] | [6] | Papain (Carica papaya)

C=CC(C)=C[C@@]1(C)SC(=O)C(C)=C1O
inactive: [1] | [2] | [3] | [4] | [5] | Papain (Carica papaya)

CN(C)c1ccc(/C=C2\C(=O)Nc3ccccc32)cc1
inactive: [1] | [2] | [3] | [4] | [5] | [6] | Papain (Carica papaya)

N#C/C(=C\c1ccc(-c2cc(Cl)ccc2Cl)o1)C(=O)Nc1cccc2ncccc12
inactive: [1] | [2] | [3] | [4] | [5] | Papain (Carica papaya)

Clc1ccc(N2CCN(Cc3c[nH]c4ncccc34)CC2)cc1
inactive: [1] | [2] | [3] | [4] | [5] | [6] | Papain (Carica papaya)

Clc1ccc(N2CCN(Cc3cc4ccccn4n3)CC2)cc1
inactive: [1] | [2] | [3] | [4] | [5] | [6] | Papain (Carica papaya)

CC(=O)/C=C1\C(=O)N(C)c2ccccc21
inactive: [1] | [2] | [3] | [5] | [6] | Papain (Carica papaya)

NCCCCC(=O)O
inactive: [1] | [2] | [3] | [4] | [6] | Papain (Carica papaya)

CC(C)NC[C@@H](O)c1ccc(O)c(O)c1
inactive: [1] | [2] | [3] | [4] | Papain (Carica papaya)

CN1C2CC(OC(=O)[C@H](CO)c3ccccc3)CC1C1OC12 (stereo partly specified)
inactive: [1] | [2] | [3] | [4] | Papain (Carica papaya)

C=CC(N)CCC(=O)O (stereo unspecified)
inactive: [1] | [2] | [3] | [4] | Papain (Carica papaya)

C[N+](C)(C)CCOP(=O)(O)OP(=O)([O-])OC[C@H]1O[C@@H](n2ccc(N)nc2=O)[C@H](O)[C@@H]1O
inactive: [1] | [2] | [4] | [5] | [6] | Papain (Carica papaya)

OC[C@H]1O[C@@H](n2cnc3c(NC4CCCCC4)ncnc32)[C@H](O)[C@@H]1O
inactive: [1] | [2] | [3] | [5] | [6] | Papain (Carica papaya)

O=[N+]([O-])c1ccc(CSc2ncnc3c2ncn3[C@@H]2O[C@H](CO)[C@@H](O)[C@H]2O)cc1
inactive: [1] | [2] | [3] | [4] | [6] | Papain (Carica papaya)

Brc1c(Br)c(Br)c2n[nH]nc2c1Br
inactive: [1] | [2] | [3] | [4] | [6] | Papain (Carica papaya)
